High-throughput results: PubChem BioAssay, National Center for Advancing Translational Sciences (NCATS)
VACV mCherry inh = inhibitors of vaccinia virus infection (mCherry reporter signal); Potency, µM (top dose mostly 36.5 µM), without a hit: top-dose activity change, negative = inhibition, actives largely listed as inhibitors; Vaccinia virus mCherry reporter infection, fluorescence; 0.63% of 310,000 active; AID 720579; calls by dose curve; tested in A549 cells; also: potency is read from the fitted curve at half-maximal effect; nearly all actives have a fitted effect of over 35% in size
Sm TGR block = inhibitors of Schistosoma mansoni thioredoxin glutathione reductase; Q962Y6; purified TGR, DTNB reduction, TNB absorbance 405 nm; Potency, µM (titrated, usually from 114 µM), inactives show at the top dose activity change, negative = inhibition, hits mostly inhibitors; 3% of 360,000 active; AID 485364; also: potency is read from the fitted curve at half-maximal effect; nearly all actives have a fitted effect of over 60% in size
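Kinetic colorimetric format: TGR-catalysed, NADPH-driven DTNB reduction monitored via TNB absorbance. Enzyme dispensed at 20 nM; compound exposure 15 min at room temperature before reaction start.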
HCMV inh = human cytomegalovirus inhibition; HFF cells, HCMV-luciferase reporter, 72 h; stronger effect = lower value; activity change, negative = inhibition, % at 57.5 µM; 4.5% of 410,000 active; AID 1259415; in the data active = activity change below about -60%; inconclusive = no clear call, values can overlap the other calls; inactive = above about -39%
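Inhibition of viral replication was scored as loss of reporter luminescence in HFFs infected with HCMV-luciferase (MOI 1 PFU/cell) for 72 h; compounds tested at 2 doses, normalized to buffer and Salinomycin controls.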
HCV inh = inhibitors of hepatitis C virus infection | Huh7.5.1 HCVcc-Cre infection, luciferase reporter, 44 h | 3.4% of 340,000 active | AID 651820 | Potency, µM (doses to about 41.8 µM), for inactives: at the top dose activity change, negative = inhibition, usual class: inhibitors; also: potency is read from the fitted curve at half-maximal effect
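Cells seeded at 1,000/well and cultured 4 h, then compounds added followed by HCVcc-Cre virus (~0.5 moi). After 44 h further culture, luciferase substrate was added, plates held 15 min at room temperature, and luminescence read for 15 sec.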
VACV Venus inh = inhibitors of vaccinia virus (Venus reporter) | Vaccinia virus Venus reporter expression, fluorescence | Potency, µM (series often up to 36.5 µM), without a hit: at the top dose activity change, negative = inhibition, hits mostly inhibitors | 0.46% of 330,000 active; calls by dose curve; tested in A549 cells; also: potency is read from the fitted curve at half-maximal effect; nearly all actives have a fitted effect of over 30% in size
FMDV inh = foot and mouth disease virus antiviral activity. Potency, µM (series often up to 57.9 µM), inactives show at the top dose activity change, negative = inhibition, usual class: inhibitors. FMDV antiviral cell-based qHTS. 1.2% of 410,000 active. AID 1159524; calls by dose curve; tested in HEK293T cells; also: read-out not given here; potency is read from the fitted curve at half-maximal effect; nearly all actives have a fitted effect of over 45% in size
Numbers without * were called inactive; i = inactive; ? = inconclusive; / = no result given; [ ] = dose if it differs, or a comment. Rows were chosen to be rich in hits. Some 9.3% of all compounds tested hit in one or more screens of this group. Unless noted, calls follow the shape of the dose curve; as a rule, active = well fitted curve in the direction sought with a large enough effect; inconclusive = small, poorly fitted or top-dose-only effect, or another doubt; inactive = no such curve, though single readings can be large; an effect the other way counts as inactive or inconclusive. % is scaled to controls: 0 for no effect and ±100 for the full control effect.

SMILES	VACV mCherry inh	Sm TGR block	HCMV inh	HCV inh	VACV Venus inh	FMDV inh
Cc1cc(C)cc(NC(=O)Cn2cc3c(n2)CCCCC3)c1	/	1%	/	/	/	/
CCC(=O)c1c[nH]c(C(=O)NCCCN2CCOCC2)c1	/	-16%	-9	12%	-8%	4%
O=C(O)Cc1c[nH]c2ccccc12	6%	/	/	27%	2%	-14%
Cc1nn(-c2ccccc2)c(Cl)c1CN(C(=O)CCl)c1ccc(Cl)cc1	-1%	2µM*	-99*	10µM*	-24%	-4%
O=C(c1cccc(S(=O)(=O)N2CCc3ccccc32)c1)N1CCCC(C(F)(F)F)C1 (configuration not stated)	-8%	-3%	?	11µM*	-2%	-24%
COc1c(C)cc(C(=O)C2CCCN(Cc3ccccn3)C2)cc1C (configuration not stated)	-10%	-22%	-65*	-2%	-6%	-22%
CCOc1ccc(NC(=O)c2cc3ccccc3cc2OC)cc1	-22%	21%	163	10µM*	?	69%
CC(C)COC(=O)N1CCCC1C(=O)O (configuration not stated)	?	-15%	7	3.2µM*	0%	/
Cc1ccc(C(=O)Nc2ccc(Br)cc2)cc1S(=O)(=O)N1CCOCC1	-19%	-1%	?	/	-16%	?
NC1=C(Br)C(=O)c2ccccc2C1=O	-49%	?	-86*	?	?	-19%
COc1cc(/C=C/c2cc(C(F)(F)F)[nH]c(=O)n2)cc(OC)c1OC	?	/	-97*	0%	?	?
Cc1ccc(C2=NS(=O)(=O)N(C)C(C(=O)Nc3ccc(F)cc3F)=C2)cc1	i	17%	-29	?	0%	-7%
COc1cccc(C2=CC(=O)C[C@H](c3ccc4c(c3)OCO4)C2)c1OC	i	-8%	/	10µM*	0%	54%
COc1ccc(OC)c(NC(=O)C(C)OC(=O)c2cc3ccccc3[nH]2)c1 (configuration not stated)	/	/	-3	11µM*	/	?
CCOC(=O)/C=C/C(=O)Nc1ccc(S(=O)(=O)N2CCCCCC2)cc1	-11%	?	65	-20%	-1%	?
CC(C)CCNC(=S)Nc1ccc([N+](=O)[O-])cc1	?	?	-98*	?	?	12%
CC(C)CC(Nc1ncnc2scc(-c3ccccc3)c12)C(=O)O (configuration not stated)	/	1%	30	20%	/	-2%
CCOc1ccc2[nH]cc(C(=O)NCc3ccc(F)cc3)c(=O)c2c1	/	9%	-71*	?	/	0%
COC(=O)C1=C(O)/C(=C\c2cc(C)n(-c3ccc(F)cc3)c2C)N=C1C	3%	28µM*	9	-2%	-3%	21%
CCCC(=O)NC(c1cccs1)c1cc(Cl)c2cccnc2c1O (configuration not stated)	-20%	1%	-114*	3.2µM*	9%	-21%
Cc1cccc(NC(=O)Cc2ccc(-n3c(C)nc4cccnc43)cc2)c1C	-13%	10%	?	/	-14%	?
O=C(C1=C[C@@H](c2ccc(Br)cc2)C[C@@H](OCCCCO)O1)N1CCN(Cc2ccccc2)CC1	?	20µM*	-94*	-4%	?	?
O=C(O)C1=C[C@@H](c2ccc3c(c2)OCO3)C[C@@H](OCCCCO)O1	i	45µM*	18	30%	-11%	-12%
CCNC(=S)NNc1ccccc1	?	14µM*	57	15%	-9%[7.34 µM]	1%
CCOc1ccccc1NC(=O)Cn1c(=O)n(Cc2ccccc2)c(=O)c2cccnc21	-12%	-3%	9	/	-3%	13%
SMILES	VACV mCherry inh	Sm TGR block	HCMV inh	HCV inh	VACV Venus inh	FMDV inh
COc1ccc(Br)cc1C(=O)Nc1ccc(NC(=O)c2ccco2)cc1	/	-9%	/	-14%	-19%	-1%
CCCC(=O)NC(c1ccco1)c1cc(Cl)c2cccnc2c1O (configuration not stated)	?	-23%	-98*	11µM*	?	-4%
CC1(C)C(=O)OC(c2cccn2-c2cccc([N+](=O)[O-])c2)C2(CCCCC2)C1=O (configuration not stated)	/	0%	-39	-10%	/	/
O=C1C2C3C=CC(CC3)C2C(=O)N1c1ccccc1[N+](=O)[O-] (configuration not stated)	-13%	18µM*	4	4%	-7%	-2%
COCCNC(=O)c1cc(Sc2ccc(F)cc2F)nc2ccccc12	-12%	-4%	-17	/	-14%	-3%
COc1cccc(NC(=O)c2cnc(SCC(=O)N3CCCc4ccccc43)n(C)c2=O)c1	-4%	?	-14	/	-16%	0%
Cc1ccc(C=C2C(Cl)=C(Cl)C(Cl)=C2Cl)cc1	4%	0.63µM*	/	-3%	10%	18µM*
CCOc1ccc(C2SCC(=O)Nc3c2c(=O)[nH]n3C2CCCCCC2)cc1 (configuration not stated)	/	-26%	28	12%	/	-27%
O=C(Nc1ccc(Cl)c(Cl)c1)Nc1nccs1	/	15%	-66*	-29%	/	-18%
On1onc2c3cc(-c4ccccc4)nc3ccc21	3.2µM*	2%	-108*	2.2µM*	?	24%
C/C(=N\NS(=O)(=O)c1ccc(Br)cc1)c1ccc2c(c1)OCO2	-13%	-10%	25	10%	4%	65%
CCc1ccc(Nc2nn(-c3ccc(OC(F)(F)F)cc3)nc2C(C)=O)cc1	2%	0%	-35	/	-2%	-2%
CCCCCCCCCCOC(=O)Cn1c(COc2ccccc2OC)[n+](C)c2ccccc21	?	-19%	?	14µM*	14µM*	?
COc1ccc(N(C(=O)CCl)C(C(=O)NCCc2ccccc2)c2cccs2)cc1Cl (configuration not stated)	?	10µM*	-103*	0.56µM*	10µM*	20µM*
Brc1ccc(N=Nc2ccc3ccccc3n2)cc1	-1%	11%	?	-25%	-3%	10µM*
Cc1ccc(NCc2nnc(SCC(N)=O)n2CC2CCCO2)c(C)c1 (configuration not stated)	/	1%	25	2%	/	37%
Cc1ccc(NC(=O)CCCN2C(=O)/C(=C/C=C/c3ccccc3)SC2=S)cc1	9%	-6%	6	0%	6%	8%
COc1cc2c(NC3CCN(C)CC3)nc(N3CCCN(C)CC3)nc2cc1OCCCCC(N)=O	-18%	/	/	/	-15%	/
CCC1(c2ccccc2)NC(=O)N(CC(=O)NCc2ccccc2OC)C1=O (configuration not stated)	-16%	1%	?	3%	-9%	0%
O=C(C1=C[C@@H](c2ccc3c(c2)OCO3)C[C@@H](OCCCCO)O1)N1CCN(Cc2ccc3c(c2)OCO3)CC1	i	-34%	-23	0.56µM*	-14%	-19%
Cc1ncc([N+](=O)[O-])n1CC(C)O (configuration not stated)	-3%	4%	0	2.8µM*	-8%	-14%
O=C(NC1CCCC1)c1ccc2c(=O)n(Cc3ccccc3)c(SCc3ccc([N+](=O)[O-])cc3)nc2c1	-19%	-7%	-16	/	-14%	-7%
